PostGolgi ctrl: inhibits growth of the yeast control strain. inhibition, % at 10 µM. hit rate 5% among 98,000. efflux-deficient yeast background strain, growth absorbance A615, 16 h. AID 738
CYP2C9 act: activators of human CYP2C9. hit rate 1.4% among 96,000. AID 1024. recombinant CYP2C9, luciferin-H conversion, luminescence; active compounds read high; factor 1 = untreated enzyme, 0 = blocked. P11712. activation factor at 5 µM;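 active = activation factor of 2 or more for CYP2C9 at a 5 µM dose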;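 note: 0 = sulfaphenazole-blocked wells and 1 = vehicle-only wells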
Target sequence (P11712 whole entry, looked up): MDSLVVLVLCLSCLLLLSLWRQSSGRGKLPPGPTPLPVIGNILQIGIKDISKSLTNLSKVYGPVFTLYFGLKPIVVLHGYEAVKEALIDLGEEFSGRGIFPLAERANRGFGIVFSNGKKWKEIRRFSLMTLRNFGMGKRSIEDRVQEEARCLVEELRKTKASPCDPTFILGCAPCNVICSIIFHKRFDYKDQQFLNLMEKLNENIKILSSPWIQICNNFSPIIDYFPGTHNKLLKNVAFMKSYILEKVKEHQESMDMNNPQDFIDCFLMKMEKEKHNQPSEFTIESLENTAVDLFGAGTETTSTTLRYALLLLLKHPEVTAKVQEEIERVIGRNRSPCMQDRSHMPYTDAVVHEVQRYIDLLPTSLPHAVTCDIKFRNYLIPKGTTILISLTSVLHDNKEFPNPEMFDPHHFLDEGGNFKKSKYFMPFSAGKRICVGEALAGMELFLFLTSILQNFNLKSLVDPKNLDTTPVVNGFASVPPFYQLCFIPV
CYP2C19 inh: blocks human cytochrome P450 2C19; hit rate 21% among 96,000; CYP2C19 Supersomes, luciferin-H EGE luminescence, 30 min; inhibition, % at 5 µM; P33261;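 active = CYP2C19 inhibition above a set limit at 5 µM in the primary screen, cut at about 50% in these data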;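 note: plate controls were negative control wells for no effect and 2.5 mM tranylcypromine positive control for full effect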
CYP2C19 activ: cytochrome P450 2C19 (human) activation; 96,000 tested, under 10 active; P33261; activation factor at 5 µM; recombinant CYP2C19, luciferin-H EGE luminescence; active compounds read high; 0 = fully inhibited enzyme, 1 = untreated enzyme;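 active = activation factor of at least 2 at 5 µM in the primary screen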;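 note: 0 = wells with 2.5 mM tranylcypromine and 1 = vehicle-only wells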
CYP2C9 inh: inhibitors of human CYP2C9; P11712; CYP2C9 Supersomes, luciferin-H conversion, luminescence; inhibition, % at 5 µM; hit rate 20% among 96,000;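 active = blocking of liver enzyme CYP2C9 beyond about 50% at 5 µM, limit read from the data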
PostGolgi yeast: growth inhibition of a yeast mutant, post-Golgi transport screen; post-Golgi transport phenotypic cell assay; inhibition, % at 10 µM; hit rate 0.9% among 98,000;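 note: yeast cells grown in 1536-well plates; yeast grown about 18 h at 30C before absorbance read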
Numbers without * were called inactive; · = no result shown. An excerpt weighted towards active compounds, which were near 32% of everything screened. Cut-off read from the data, not from the text of the source, unless noted: active = inhibition above about 30%; inactive = the rest.

SMILES	PostGolgi ctrl	CYP2C9 act	CYP2C19 inh	CYP2C19 activ	CYP2C9 inh	PostGolgi yeast
COc1cccc(Oc2nc3ncn(Cc4ccccc4)c3c(=O)n2C)c1	5.2	0.8	8.7	0.9	18.4	-3.3
Cc1ccc(S(=O)(=O)N2CCCN(S(=O)(=O)c3ccc(C)c(C)c3)CC2)cc1C	12.7	1.2	7.5	0.9	-18.1	-3.3
CCOc1cc(S(=O)(=O)N(Cc2ccccc2)Cc2ccccc2)c(OCC)cc1-n1cnnn1	5.5	0.6	24.4	0.8	40.9	0.7
COc1ccccc1Nc1ncnc2nc[nH]c12	12.6	1.1	-3.3	1	-9.6	-4.3
CCc1ccc(CCC(=O)Nc2ccccc2C(=O)O)o1	-3.4	0.5	13.3	0.9	52.2*	7.0
CC1CCCC(NC(=O)CC2Nc3ccccc3NC2=O)C1C (stereo unspecified)	1.8	1.4	20.5	0.8	-37.6	11.9
CCOC(=O)c1ccc(NS(=O)(=O)c2cccc3nsnc23)cc1	8.8	0.2	36.7	0.6	77.7*	-0.3
Cn1c(-c2ccc(C=O)s2)nc2c3ccccc3c3ccccc3c21	-0.2	0.8	-9.9	1.1	23.9	-1.3
CCCCOc1cccc(-c2cc(C(=O)NNC(=S)NCC)c3ccccc3n2)c1	14.5	0.9	-3.7	1	11.4	23.1
CCN(CC)CCCNC(=O)C1c2ccccc2C(=O)N1Cc1ccc(C)cc1 (stereo unspecified)	1.9	1.1	-15.5	1.2	-10.4	11.5
Cc1sc2ncnc(N(C)Cc3ccco3)c2c1C	-6.7	0.2	95.8*	0	78.4*	6.1
O=C(Nc1ccc(F)cc1)c1ccccc1	1.8	1.1	5.5	0.9	-7.0	7.1
Cn1c(NC(=O)c2cccs2)c(-c2cccs2)c(=O)c2ccccc21	32.4*	0.3	3.8	1	66.8*	4.3
Cc1nn(C)c(Oc2ccccc2)c1CCNS(=O)(=O)c1ccccc1	37.5*	0.5	91.9*	0.1	46.5	-20.7
COc1ccc2[nH]cc(C(=O)CN3CCCC(C)C3)c2c1 (stereo unspecified)	8.8	0.9	-11.2	1.1	6.0	6.2
Cc1cc(C)c(C#N)c(SCC(=O)Nc2ccc3c(c2)OCO3)n1	-5.8	1	11.2	0.9	-0.2	-6.5
Cc1nc2ccc(N)cc2c(=O)n1Cc1ccc(Cl)cc1	7.0	0.2	98.7*	0	84.5*	0.9
CCOc1c(Cl)cc(C(=O)NCCN2CCCCC2)cc1Cl	2.8	1.1	-0.9	1	-5.2	-2.9
O=C(Cn1nc(Cl)nc1Cl)c1cc2ccccc2oc1=O	1.3	0.4	12.8	0.9	61.8*	-4.2
Cn1c(SCC(=O)NCc2cccs2)nnc1-c1cccs1	-9.9	1.1	-16.2	1.2	-13.8	-1.1
CC1CCN(C(C(=O)Nc2ccc3c(c2)OCO3)c2ccccc2)CC1 (stereo unspecified)	5.5	0.2	73.2*	0.3	84.3*	-0.6
COc1cccc(CNC(=O)Cn2c(=O)oc3ccccc32)c1OC	-8.7	1	65.6*	0.3	4.0	-6.5
Cc1ccc(-c2nnc(Cc3ccc(Cl)cc3)o2)cc1	7.9	0.7	37.8	0.6	33.9	5.3
CCSc1ccccc1C(=O)NCc1ccc2c(c1)OCO2	6.9	0.6	99.1*	0	37.1	-1.1
COc1ccccc1C1N(c2cc(Cl)ccc2OC)C(=O)C2CCCN21 (stereo unspecified)	5.8	1.6	31.9	0.7	-58.8	-7.4
SMILES	PostGolgi ctrl	CYP2C9 act	CYP2C19 inh	CYP2C19 activ	CYP2C9 inh	PostGolgi yeast
COc1cc(OC)cc(-c2nnc(SCC(=O)N(Cc3ccccc3)C(C)(C)C)o2)c1	11.3	1.1	78.2*	0.2	-10.2	23.7
Cc1ccc2c(n1)sc1c(-c3ccccc3)c(C#N)c(N)nc12	10.2	0.9	-10.4	1.1	12.4	0.3
COC(=O)C1=C(C(=O)OC)SC2(S1)C(C(=O)OC)=C(C(=O)OC)SC1=C2c2cccc(C)c2NC1(C)C	0.3	0.1	85.4*	0.1	87.8*	-12.9
Cc1nn(Cc2ccccc2)c(=O)n1N(C)c1ncc(C(F)(F)F)cc1Cl	4.1	0.9	67.4*	0.3	10.4	5.0
CCC(C(=O)NCc1ccco1)N(C(=O)CNS(=O)(=O)c1ccccc1)C1CCCCC1 (stereo unspecified)	10.2	0.6	70.6*	0.3	37.3	21.0
Cc1cc(C)c(S(=O)(=O)N(CC(=O)N2CCCC2)C2CCCCC2)c(C)c1	24.9	0.4	27.6	0.7	58.5*	-3.3
Nc1nc(Nc2ccccc2Br)nc(C(F)(F)F)n1	9.9	0.5	46.4	0.5	53.6*	3.3
OC(c1cccc(OCc2ccccc2)c1)c1nnc(-c2ccccc2)o1 (stereo unspecified)	56.2*	0.6	15.3	0.8	44.9	-0.6
CO/C([O-])=N/c1c[n+](-c2ccc(Cl)cc2)no1	18.9	0.9	17.5	0.8	9.5	3.0
O=C(COc1ccc(S(=O)(=O)NC2CCCCC2)cc1Cl)NCc1ccc2c(c1)OCO2	17.3	0	94.0*	0.1	98.5*	-1.8
COc1ccc2nc(NC(=O)c3ccc4ncsc4c3)sc2c1	2.4	0.5	-5.5	1.1	53.8*	5.5
CCOC(=O)c1c(N)sc(C(=O)N(C)C)c1C	12.1	1.3	46.6	0.5	-32.5	6.5
CC1CC(C)CN(CCCNC(=O)Cn2ncn3cccc3c2=O)C1 (stereo unspecified)	4.2	0.9	-1.5	1	6.3	-11.4
Cc1nn(-c2ccccc2)c2c1C1(C(=O)N(C)c3ccccc31)C(C#N)=C(N)O2 (stereo unspecified)	20.3	0.4	15.2	0.8	55.6*	-5.2
COc1ccc(S(=O)(=O)Nc2ccc(N3CCOCC3)cc2)cc1Br	5.1	0	100.3*	0	95.6*	4.1
Cc1ccccc1Cn1c(-c2cncs2)nc2ccccc21	35.4*	0.6	75.5*	0.2	39.4	23.9
Cc1[nH]n(-c2ccccc2)c(=O)c1C1(C(F)(F)F)C(=O)N(c2ccccc2)C2=C1C(=O)CC(C)(C)C2 (stereo unspecified)	2.5	0.3	19.6	0.8	73.2*	-14.8
c1ccc2c(c1)Cc1cc(CN3CCOCC3)ccc1-2	0.9	0.8	61.9*	0.4	15.4	-10.7
CCOC(=O)CSC1=Nc2ccccc2C2=NC(CC(=O)NCc3cccs3)C(=O)N12 (stereo unspecified)	1.5	0.4	8.0	0.9	64.9*	-9.7
O=C(O)CC1C(=O)NCCN1CCCc1ccccc1 (stereo unspecified)	3.1	1.1	-0.6	1	-6.2	-1.0
COc1ccccc1C(=O)Nc1nnc(C)s1	9.9	0.7	3.5	1	28.4	-7.1
CCOC(=O)N1CCC(NC(=O)CCc2c(C)nc3c(c(C)nn3C(C)(C)C)c2C)CC1	17.7	0.2	63.6*	0.4	82.5*	8.3

From PubChem
